Reference: PubChem BioAssay
Active and inactive are the calls of the source.

What was measured:
Albumin (Bos taurus) = Albumin (Bos taurus) (UniProt P02769); assay: bovine serum albumin binders on microarray, profiling panel, artefact control for SMM control protein annotation, biochemical, small-molecule microarray, Alexa647 label, 635/667 nm fluorescence (AID 1118); details: BSA-A647 binding, fluorescence 635 nm, higher = more signal;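 further: score merges 667 nm emission intensity and signal-to-noise per printed compound spot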
[1] = small-molecule microarray binders of probe aXIP, primary screen, biochemical, NeuroSMM set, 635/667 nm fluorescence (AID 1119); details: higher = more signal, called active from +8 up or from −8 down;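 further: probe is the protein aXip251-270 applied at 1 µg/mL to compound-printed slides; binding of probe to printed compounds measured as 667 nm fluorescence plus signal to noise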
[2] = small-molecule binders of probe aNOTCH3, primary screen, biochemical, small-molecule microarray, 635/667 nm fluorescence (AID 1120); details: higher = more signal;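 further: probe is a biotin-tagged antibody raised against NOTCH3 rather than NOTCH3 protein; score merges spot fluorescence near 667 nm with spot signal to noise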
[3] = small-molecule binders of probe aNOTCH2, primary screen, biochemical, small-molecule microarray, 635/667 nm fluorescence (AID 1121); details: higher = more signal;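 further: score merges feature fluorescence read at 667 nm with its signal to noise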
[4] = target: Carbonic anhydrase 2 (Homo sapiens) (UniProt P00918); assay: CAII small-molecule binders, profiling panel, biochemical, small-molecule microarray, Alexa647-labelled CAII (AID 1122); details: CAII-A647 binding fluorescence, higher = more signal
[5] = COS7 lysate on small-molecule microarray, probe aHis, 635 nm (AID 1123); details: COS7 cell lysate, fluorescence, higher = more signal;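 further: z-score combines 667nm fluorescence intensity with signal-to-noise per printed compound spot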
[6] = compound binding in COS7 lysate, probe aLAP1, primary screen, cell lysate, small-molecule microarray (AID 1124); details: probe aLAP1, fluorescence, higher = more signal;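 further: lysate comes from COS7 cells expressing LAP1 and is applied at 0.3 µg/mL; score merges spot fluorescence near 667 nm with signal-to-noise over triplicate slides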
Sam68 (KHDRBS1) = assay: Sam68 small-molecule binders, primary screen, biochemical, small-molecule microarray, 635 nm fluorescence (AID 1125); details: small-molecule microarray binding, higher = more signal;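 further: score merges 667 nm channel intensity with signal to noise over triplicate slides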
[7] = system: Chordin-like protein 2 (CHRDL2); assay: CHRDL2 small-molecule binders, primary screen, biochemical, small-molecule microarray, 635 nm fluorescence (AID 1126); details: small-molecule microarray binding, fluorescence 635 nm; higher = more signal;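 further: printed compound slides probed with Chrdl2 protein at 4 µg/mL for 1 h at 4 C; score merges 667 nm emission intensity with signal to noise over three replicate slides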
[8] = target: Concanavalin-A (Canavalia ensiformis) (UniProt P02866); assay: ConA small-molecule binders, primary screen, artefact control for SMM control protein annotation, biochemical, small-molecule microarray, Alexa647 label, 635 nm (AID 1127); details: ConA-A647 binding fluorescence, higher = more signal;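 further: z combines 667 nm emission intensity with signal-to-noise across three replicate slides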
[9] = anti-His antibody binders, primary screen, artefact control for SMM control protein annotation, biochemical, small-molecule microarray, 635 nm fluorescence (AID 1128); details: anti-His Alexa647 antibody binding, higher = more signal;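 further: score merges feature fluorescence with signal-to-noise for each printed compound spot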
[10] = system: Human papillomavirus type 1a E7 protein (residues 1-88); assay: HPV1a E7 small-molecule binders, primary screen, biochemical, small-molecule microarray, residues 1-88, 635 nm (AID 1129); details: small-molecule microarray binding, fluorescence 635 nm; higher = more signal
[11] = target: Focal adhesion kinase 1 (Homo sapiens) (UniProt Q05397); assay: small-molecule microarray binders of FAK, primary screen, biochemical, 635/667 nm fluorescence, BSA, DTT (AID 1130); details: PTK2 binding, 635 nm fluorescence, higher = more signal;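 further: composite of spot emission at 667 nm and signal to noise over triplicate slides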
[12] = system: Fibrinogen (Alexa647-labelled); assay: fibrinogen binders on compound microarrays, profiling panel, artefact control for SMM control-protein annotation, biochemical, small-molecule microarray, 635/667 nm fluorescence (AID 1131); details: fibrinogen-A647 binding fluorescence, higher = more signal;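 further: z-score merges 667 nm fluorescence with per-spot signal-to-noise over triplicate slides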
[13] = target: Follistatin (Homo sapiens) (UniProt P19883); assay: follistatin binders on small-molecule microarrays, primary screen, biochemical, small-molecule microarray, 635/667 nm fluorescence (AID 1132); details: FST binding, 635 nm fluorescence, higher = more signal
[14] = target: Fibroblast growth factor 2 (Homo sapiens) (UniProt P09038); assay: FGF2 binders on small-molecule microarrays, primary screen, biochemical, small-molecule microarray, 635/667 nm fluorescence (AID 1133); details: small-molecule microarray binding, FGF2, fluorescence 635/667; higher = more signal
[15] = mitochondrial membrane potential change in A549 cells, profiling panel, cell-based, JC-1 fluorescence, basal, 24 h, 100 nL (AID 1138); details: higher = more signal;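 further: A549 lung adenocarcinoma cells under basal conditions with no added stimulus; test concentration not given here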
Lefty1 = Lefty1 binders on small-molecule microarrays, primary screen, biochemical, small-molecule microarray, 635/667 nm fluorescence (AID 1139); details: small-molecule microarray binding, fluorescence 635/667; higher = more signal
[16] = system: wheat germ agglutinin (Triticum aestivum), Alexa647-labelled; assay: wheat germ agglutinin binders on compound microarrays, profiling panel, artefact control for SMM control-protein annotation, biochemical, small-molecule microarray, 635/667 nm fluorescence (AID 1140); details: WGA-A647 binding, 635 nm fluorescence, higher = more signal;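 further: score merges 667 nm feature emission with signal to noise over triplicate slides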
[17] = target: Luciferin 4-monooxygenase (Photinus pyralis) (UniProt P08659); assay: firefly luciferase enzyme inhibitors, primary screen, biochemical, luminescence, purified enzyme, 2006 set (AID 1141); details: SteadyGlo luminescence, 30 min, higher = more signal, called active from +8 up or from −8 down;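 further: cell-free assay with purified firefly luciferase at 100 ng per well in PBS; test concentration not given here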
Sequence of Luciferin 4-monooxygenase (Photinus pyralis) (P08659 whole entry, looked up): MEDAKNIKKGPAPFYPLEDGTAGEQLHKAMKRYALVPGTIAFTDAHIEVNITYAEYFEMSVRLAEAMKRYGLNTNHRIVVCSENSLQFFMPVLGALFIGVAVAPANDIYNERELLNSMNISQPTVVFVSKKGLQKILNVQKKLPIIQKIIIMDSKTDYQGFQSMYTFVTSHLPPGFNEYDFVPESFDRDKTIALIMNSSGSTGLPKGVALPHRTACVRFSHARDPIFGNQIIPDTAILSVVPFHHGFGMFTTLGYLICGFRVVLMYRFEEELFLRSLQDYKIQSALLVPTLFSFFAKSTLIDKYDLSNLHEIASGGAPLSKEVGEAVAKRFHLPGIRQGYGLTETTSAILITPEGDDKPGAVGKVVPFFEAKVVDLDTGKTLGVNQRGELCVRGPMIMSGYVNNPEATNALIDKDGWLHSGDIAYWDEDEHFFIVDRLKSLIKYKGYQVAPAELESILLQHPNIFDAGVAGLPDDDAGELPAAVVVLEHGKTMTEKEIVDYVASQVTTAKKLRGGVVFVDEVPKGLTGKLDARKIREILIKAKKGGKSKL

Sequence of Follistatin (Homo sapiens) (P19883 whole entry, looked up): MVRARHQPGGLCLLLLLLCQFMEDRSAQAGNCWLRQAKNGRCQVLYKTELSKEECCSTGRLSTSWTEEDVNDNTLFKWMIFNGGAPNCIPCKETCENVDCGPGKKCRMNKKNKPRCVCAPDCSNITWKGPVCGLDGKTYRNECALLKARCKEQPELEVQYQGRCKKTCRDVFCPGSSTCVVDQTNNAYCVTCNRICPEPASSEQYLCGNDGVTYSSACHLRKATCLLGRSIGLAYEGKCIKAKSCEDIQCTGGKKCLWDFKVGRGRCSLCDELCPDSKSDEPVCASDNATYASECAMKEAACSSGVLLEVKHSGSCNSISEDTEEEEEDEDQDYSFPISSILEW
Sequence of Focal adhesion kinase 1 (Homo sapiens) (Q05397 whole entry, looked up): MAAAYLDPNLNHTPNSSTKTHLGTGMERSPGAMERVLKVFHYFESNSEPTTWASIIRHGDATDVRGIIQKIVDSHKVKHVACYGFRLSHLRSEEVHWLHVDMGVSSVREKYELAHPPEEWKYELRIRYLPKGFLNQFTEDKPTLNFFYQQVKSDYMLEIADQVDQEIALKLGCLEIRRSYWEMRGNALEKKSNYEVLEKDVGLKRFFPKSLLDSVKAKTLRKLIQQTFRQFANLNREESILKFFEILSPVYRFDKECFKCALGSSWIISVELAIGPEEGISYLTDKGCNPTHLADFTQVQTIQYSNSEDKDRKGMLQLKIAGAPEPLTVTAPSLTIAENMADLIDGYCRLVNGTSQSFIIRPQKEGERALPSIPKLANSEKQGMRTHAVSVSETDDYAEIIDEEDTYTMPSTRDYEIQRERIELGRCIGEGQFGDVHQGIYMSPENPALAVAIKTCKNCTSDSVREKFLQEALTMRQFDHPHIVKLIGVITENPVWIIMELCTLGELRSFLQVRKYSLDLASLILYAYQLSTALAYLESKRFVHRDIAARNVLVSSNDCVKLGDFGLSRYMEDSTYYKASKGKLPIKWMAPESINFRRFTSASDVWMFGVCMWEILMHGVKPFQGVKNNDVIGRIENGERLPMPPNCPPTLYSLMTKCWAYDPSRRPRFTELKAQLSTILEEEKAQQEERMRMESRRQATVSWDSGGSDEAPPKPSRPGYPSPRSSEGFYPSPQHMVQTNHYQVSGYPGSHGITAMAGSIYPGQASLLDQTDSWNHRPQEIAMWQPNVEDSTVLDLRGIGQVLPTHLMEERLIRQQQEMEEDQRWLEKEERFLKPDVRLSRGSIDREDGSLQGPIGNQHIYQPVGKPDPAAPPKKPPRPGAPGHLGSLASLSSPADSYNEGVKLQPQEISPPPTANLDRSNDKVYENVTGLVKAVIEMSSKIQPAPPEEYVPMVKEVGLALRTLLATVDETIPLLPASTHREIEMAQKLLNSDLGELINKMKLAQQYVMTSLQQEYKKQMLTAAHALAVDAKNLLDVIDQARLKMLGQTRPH
Sequence of Fibroblast growth factor 2 (Homo sapiens) (P09038 whole entry, looked up): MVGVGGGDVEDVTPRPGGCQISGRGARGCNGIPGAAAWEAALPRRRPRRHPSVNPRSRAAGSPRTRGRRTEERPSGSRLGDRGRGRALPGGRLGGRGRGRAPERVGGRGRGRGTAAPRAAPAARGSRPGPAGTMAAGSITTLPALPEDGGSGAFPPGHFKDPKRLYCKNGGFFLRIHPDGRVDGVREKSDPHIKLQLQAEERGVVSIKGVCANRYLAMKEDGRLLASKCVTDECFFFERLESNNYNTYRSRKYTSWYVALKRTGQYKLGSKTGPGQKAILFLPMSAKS
Sequence of Albumin (Bos taurus) (P02769 whole entry, looked up): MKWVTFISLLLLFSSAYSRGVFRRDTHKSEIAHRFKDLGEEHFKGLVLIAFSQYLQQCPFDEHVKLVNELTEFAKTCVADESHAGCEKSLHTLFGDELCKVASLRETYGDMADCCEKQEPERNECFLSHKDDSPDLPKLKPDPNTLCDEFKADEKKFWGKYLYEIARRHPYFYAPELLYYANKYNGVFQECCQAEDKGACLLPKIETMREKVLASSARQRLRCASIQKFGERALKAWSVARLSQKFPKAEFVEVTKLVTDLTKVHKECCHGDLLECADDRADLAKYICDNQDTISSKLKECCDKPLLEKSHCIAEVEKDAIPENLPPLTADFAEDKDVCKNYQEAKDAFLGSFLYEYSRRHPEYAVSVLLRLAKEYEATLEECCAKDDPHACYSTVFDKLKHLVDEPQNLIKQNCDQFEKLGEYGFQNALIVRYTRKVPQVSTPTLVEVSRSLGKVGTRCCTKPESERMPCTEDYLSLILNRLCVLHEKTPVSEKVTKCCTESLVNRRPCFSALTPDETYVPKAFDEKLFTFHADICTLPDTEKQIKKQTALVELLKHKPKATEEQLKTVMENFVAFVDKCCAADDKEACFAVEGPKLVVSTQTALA
Sequence of Concanavalin-A (Canavalia ensiformis) (P02866 whole entry, looked up): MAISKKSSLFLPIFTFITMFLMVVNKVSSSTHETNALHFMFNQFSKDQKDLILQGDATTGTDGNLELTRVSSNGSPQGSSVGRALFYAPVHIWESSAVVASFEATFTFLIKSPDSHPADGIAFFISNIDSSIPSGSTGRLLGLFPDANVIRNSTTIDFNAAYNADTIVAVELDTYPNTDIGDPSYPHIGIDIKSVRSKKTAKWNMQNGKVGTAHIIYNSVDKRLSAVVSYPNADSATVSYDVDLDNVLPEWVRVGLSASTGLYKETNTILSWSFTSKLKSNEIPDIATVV

Row | Compound | composite z-score (Albumin (Bos taurus)) | composite Z-score [1] | composite z-score [2] | composite z-score [3] | composite z-score [4] | composite z-score [5] | composite z-score [6] | composite z-score (Sam68 (KHDRBS1)) | composite z-score [7] | composite z-score [8] | composite z-score [9] | composite z-score [10] | composite z-score [11] | composite z-score [12] | composite z-score [13] | composite z-score [14] | z-score [15] | composite z-score (Lefty1) | composite z-score [16] | z-score [17]
1 | COc1ccc([Si](C)(C)[C@@H]2[C@@H](CC(=O)N3CCC[C@H]3CO)O[C@]3(C(=O)N(Cc4cccc(N5C(=O)COc6ccccc65)c4)c4ccccc43)[C@H]2C)cc1 | 0.577 | 0.254 (inactive) | -0.0821 | -0.167 | 0.462 | 0.664 | 0.271 | 1.3 | 0.291 | 1.12 | 1.43 | 1.21 | 0.438 | 0.711 | 0.821 | 1.22 | -0.522 | 0.984 | 1.15 | -0.23 (inactive)
2 | CN(C)C(=O)[C@@]1(Cc2ccccc2CN=[N+]=[N-])N=C(c2ccc(OCCCO)cc2)O[C@H]1c1ccccc1N=[N+]=[N-] | 0.973 | 0.91 (inactive) | 0.612 | -0.115 | 0.731 | 2.95 | 0.772 | 1.21 | -0.612 | 1.1 | 2.09 | 1.27 | 0.801 | 0.983 | 0.711 | -0.0088 | -1.02 | 0.627 | 1.22 | -6.81 (inactive)
3 | CO[C@H]1O[C@H](CO)[C@@H](OC(=O)Nc2ccc(Br)cc2)[C@@H]2OC(=O)[C@@H](Cc3ccccc3)C/C=C/C[C@H](Cc3ccccc3)C(=O)O[C@@H]12 | 0.771 | -1.09 (inactive) | 0.11 | -0.0601 | 0.635 | 1.65 | 0.0964 | 0.968 | -0.173 | 0.516 | 2.43 | 1.16 | 0.619 | 0.442 | 0.313 | 0.397 | 2.5 | -0.0196 | 0.424 | -1.38 (inactive)
4 | CCCC[C@@H](O)C1=C(COC)C[C@H]2C(=O)N(C)C(=O)[C@H]2[C@H]1CO | 0.277 | 0.0275 (inactive) | -0.139 | -0.217 | 0.183 | -0.419 | 0.0048 | -0.0046 | 0.831 | 0.256 | 0.217 | -0.165 | -0.185 | 0.171 | 0.504 | 0.201 | -0.278 | 1.14 | -0.11 | 0.0646 (inactive)
5 | CCOC(=O)C[C@H]1[C@H](OC(=O)c2cc3ccccc3oc2=O)[C@@H](NC(=O)c2ccccc2)c2cc(OCCCO)ccc2N1C(=O)c1ccccc1 | -0.122 | 0.0916 (inactive) | -0.0199 | -0.147 | -0.129 | 0.236 | -0.155 | 0.64 | 0.498 | 0.535 | 0.29 | 0.828 | 0.138 | 0.37 | 0.744 | 1.18 | -0.816 | 0.443 | 0.0432 | 0.713 (inactive)
